# Test results published in PubChem BioAssay (NCATS).
# Unmarked numbers belong to inactive results. Results filed as inconclusive are left out. Where a call stands in place of a potency, no number is given. Activity calls are given as the source filed them. Unless noted, calls come from the whole dose curve; as a rule, active = well fitted curve in the direction sought with a large enough effect; inconclusive = small, poorly fitted or top-dose-only effect, or another doubt; inactive = no such curve, though single readings can be large; an effect the other way counts as inactive or inconclusive.
# Assays:
# [1] = AP1 Signaling Pathway (AID 357; active = well fitted curve in either direction with a large enough effect, not every such curve was filed as active); conditions: ME-180 AP-1-bla reporter, EGF-induced, beta-lactamase ratio, 5 h; at 7.69 µM (top of the series) unless noted
# Outline: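 ME-180 cells with beta-lactamase reporter under AP-1 response element, stimulated with EC50 EGF; compounds tested in titration series, 5 h at 37 °C. CCF4 substrate added 2.5 h at room temperature; 460/530 nm emission ratio gave %activity and AC50.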
# [2] = Stat Signaling Pathway (AID 446; active = well fitted curve in either direction with a large enough effect, not every such curve was filed as active;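 note: ME-180 cervical cancer cells given 40 pM IL-6 alongside compound; SIE-controlled beta-lactamase reporter measured as 460/530 nm FRET emission ratio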)
# Outline: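 Reporter line: ME-180 cervical carcinoma, SIE-beta-lactamase. Treatment: compound with 40 pM IL-6, 5 hrs, 37 C, in low-serum OPTI-MEM with 10 mM HEPES pH 7.3. Detection: 460/530 nm fluorescence.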
# [3] = biological target: Glucocorticoid receptor (Homo sapiens) (UniProt P04150); test: GR-GFP Redistribution (AID 450;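 active = compounds whose dose series gives a full or clear partial fitted curve of increased nuclear translocation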; note: potency is the fitted concentration of half-maximal effect); conditions: U2OS GR-GFP nuclear translocation, laser cytometry, 2 h
# [4] = biological target: Tyrosyl-DNA phosphodiesterase 1 (Homo sapiens) (UniProt Q9NUW8); test: Confirmation Assay for Inhibitors of Tyrosyl-DNA Phosphodiesterase (TDP1) (AID 489007); conditions: recombinant human TDP1 enzymatic activity, dose-response; note: potency is the fitted concentration of half-maximal effect; nearly all actives have a fitted effect of over 40% in size
# Outline: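 Recombinant human Tdp1 (1 nM final), expressed in E. coli, preincubated 15 min with compound. Then 15 nM 5'-biotin/3'-phosphotyrosine-FITC DNA substrate added for 5 min at room temperature. AlphaScreen beads (10 ug/ml) added for 10 min; cleavage gives signal loss.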
# [5] = qHTS for Inhibitors of the vitamin D receptor (VDR): Hit Validation using a Texas Red Assay (AID 602201)
# Outline: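 Fluorescence polarization (Ex 595/Em 615 nm) of Texas Red (7 nM) with 1.5 uM VDR-LBD and LG19078 (final concentrations). Compounds were incubated for 2 hours at room temperature.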
# [6] = NCATS anti-infectives library activity on HEK293 viability as a counter-qHTS vs the C. elegans viability qHTS (AID 1745854);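 note: HEK293 cells exposed to compounds for 24 hr before the viability read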
# Outline: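 HEK293 cells (1,500/well) exposed 24 hr at 37C to 1:5 titrations, up to 41.7 uM final; counter-screen to a C. elegans viability qHTS. Viability by CellTiter-Glo luminescence after 10 min at room temperature; digitonin as control.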
# [7] = biological target: Rap guanine nucleotide exchange factor 3 (Homo sapiens) (UniProt O95398); test: Confirmatory qHTS for agonist of cAMP-regulated guanine nucleotide exchange factor 3 (EPAC1) (AID 1645881);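 note: EPAC1 catalysed release of BODIPY-GDP from Rap1B seen as fluorescence loss; nearly all actives have a fitted effect of over 75% in size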
# [8] = biological target: Rap guanine nucleotide exchange factor 4 (Homo sapiens) (UniProt Q8WZA2); test: Confirmatory qHTS for agonist of cAMP-regulated guanine nucleotide exchange factor 4 (EPAC2) (AID 1645884);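 note: nucleotide exchange releases bodipy-GDP from Rap1 and this lowers its fluorescence; nearly all actives have a fitted effect of over 65% in size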
# [9] = biological target: Rap guanine nucleotide exchange factor 4 (Homo sapiens) (UniProt Q8WZA2); test: Confirmatory qHTS for antagonist of cAMP-regulated guanine nucleotide exchange factor 4 (EPAC2) (AID 1645885); note: nearly all actives have a fitted effect of over 25% in size; note: potency is the fitted concentration of half-maximal effect
# Rap guanine nucleotide exchange factor 4 (Homo sapiens), sequence (Q8WZA2 whole entry, looked up): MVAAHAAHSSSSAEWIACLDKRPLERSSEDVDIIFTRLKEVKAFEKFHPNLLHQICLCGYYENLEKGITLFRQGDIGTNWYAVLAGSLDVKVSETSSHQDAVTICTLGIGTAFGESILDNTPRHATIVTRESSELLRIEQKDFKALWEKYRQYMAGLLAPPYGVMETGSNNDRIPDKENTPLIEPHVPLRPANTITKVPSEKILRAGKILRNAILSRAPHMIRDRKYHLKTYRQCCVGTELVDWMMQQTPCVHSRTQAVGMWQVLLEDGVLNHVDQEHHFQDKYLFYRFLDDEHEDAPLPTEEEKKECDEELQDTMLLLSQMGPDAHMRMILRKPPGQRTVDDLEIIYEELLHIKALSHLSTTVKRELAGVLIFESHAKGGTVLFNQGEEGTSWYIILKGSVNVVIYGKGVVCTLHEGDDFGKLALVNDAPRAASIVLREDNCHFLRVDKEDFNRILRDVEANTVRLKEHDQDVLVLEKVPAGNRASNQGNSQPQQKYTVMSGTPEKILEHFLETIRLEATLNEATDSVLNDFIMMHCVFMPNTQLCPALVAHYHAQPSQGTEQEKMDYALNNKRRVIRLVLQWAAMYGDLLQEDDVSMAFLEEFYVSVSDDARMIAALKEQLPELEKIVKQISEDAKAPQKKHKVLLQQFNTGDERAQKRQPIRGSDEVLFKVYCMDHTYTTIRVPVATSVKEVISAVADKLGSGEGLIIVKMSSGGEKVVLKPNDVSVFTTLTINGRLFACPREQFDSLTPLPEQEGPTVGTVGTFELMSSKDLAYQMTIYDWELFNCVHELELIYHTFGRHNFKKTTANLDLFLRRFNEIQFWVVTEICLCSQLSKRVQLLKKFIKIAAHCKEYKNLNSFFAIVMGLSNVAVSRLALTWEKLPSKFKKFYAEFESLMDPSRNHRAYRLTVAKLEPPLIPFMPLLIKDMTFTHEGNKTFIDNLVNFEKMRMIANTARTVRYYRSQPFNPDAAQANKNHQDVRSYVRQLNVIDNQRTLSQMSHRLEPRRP
# Rap guanine nucleotide exchange factor 3 (Homo sapiens), sequence (O95398 whole entry, looked up): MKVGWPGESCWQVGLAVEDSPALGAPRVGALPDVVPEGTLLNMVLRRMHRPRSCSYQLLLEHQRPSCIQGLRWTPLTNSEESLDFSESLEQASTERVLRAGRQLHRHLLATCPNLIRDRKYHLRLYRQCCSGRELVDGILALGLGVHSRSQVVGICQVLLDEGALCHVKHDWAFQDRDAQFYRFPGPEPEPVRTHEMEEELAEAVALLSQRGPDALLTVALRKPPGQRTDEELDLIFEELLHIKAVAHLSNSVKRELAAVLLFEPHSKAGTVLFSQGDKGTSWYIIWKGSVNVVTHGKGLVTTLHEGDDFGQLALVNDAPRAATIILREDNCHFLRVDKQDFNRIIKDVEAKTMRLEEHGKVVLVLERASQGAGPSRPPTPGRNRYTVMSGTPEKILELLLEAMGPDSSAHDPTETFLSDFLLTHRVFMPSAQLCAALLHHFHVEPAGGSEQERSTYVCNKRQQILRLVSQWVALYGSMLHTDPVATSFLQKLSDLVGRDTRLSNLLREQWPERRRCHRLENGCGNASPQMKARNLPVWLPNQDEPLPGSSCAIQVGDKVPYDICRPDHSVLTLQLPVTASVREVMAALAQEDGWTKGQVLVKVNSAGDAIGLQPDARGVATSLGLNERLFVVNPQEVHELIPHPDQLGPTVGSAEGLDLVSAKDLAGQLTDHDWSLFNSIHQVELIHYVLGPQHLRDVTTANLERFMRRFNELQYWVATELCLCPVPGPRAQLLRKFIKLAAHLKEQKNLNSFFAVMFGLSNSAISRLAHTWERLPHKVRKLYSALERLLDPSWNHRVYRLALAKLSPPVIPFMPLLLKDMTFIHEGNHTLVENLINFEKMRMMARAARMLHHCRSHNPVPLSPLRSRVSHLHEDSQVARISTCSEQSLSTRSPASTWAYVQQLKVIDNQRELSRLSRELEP
# Tyrosyl-DNA phosphodiesterase 1 (Homo sapiens), sequence (Q9NUW8 whole entry, looked up): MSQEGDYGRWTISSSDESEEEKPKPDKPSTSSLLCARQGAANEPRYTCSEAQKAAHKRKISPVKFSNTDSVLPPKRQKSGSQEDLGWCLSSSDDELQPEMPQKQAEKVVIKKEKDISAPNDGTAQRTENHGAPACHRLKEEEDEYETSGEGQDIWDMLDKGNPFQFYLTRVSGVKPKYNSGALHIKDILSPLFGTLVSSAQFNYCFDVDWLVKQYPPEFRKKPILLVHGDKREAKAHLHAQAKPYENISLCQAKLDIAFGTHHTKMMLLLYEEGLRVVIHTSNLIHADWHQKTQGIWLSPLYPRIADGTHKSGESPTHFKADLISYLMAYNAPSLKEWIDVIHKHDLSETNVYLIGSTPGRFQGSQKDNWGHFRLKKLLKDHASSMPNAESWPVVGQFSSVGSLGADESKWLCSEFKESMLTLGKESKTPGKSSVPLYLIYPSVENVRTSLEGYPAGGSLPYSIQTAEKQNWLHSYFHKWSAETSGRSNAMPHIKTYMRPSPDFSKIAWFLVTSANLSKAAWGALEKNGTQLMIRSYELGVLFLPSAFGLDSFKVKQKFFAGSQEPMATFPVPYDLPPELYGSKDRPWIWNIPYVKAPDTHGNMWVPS
# Glucocorticoid receptor (Homo sapiens), sequence (P04150 whole entry, looked up): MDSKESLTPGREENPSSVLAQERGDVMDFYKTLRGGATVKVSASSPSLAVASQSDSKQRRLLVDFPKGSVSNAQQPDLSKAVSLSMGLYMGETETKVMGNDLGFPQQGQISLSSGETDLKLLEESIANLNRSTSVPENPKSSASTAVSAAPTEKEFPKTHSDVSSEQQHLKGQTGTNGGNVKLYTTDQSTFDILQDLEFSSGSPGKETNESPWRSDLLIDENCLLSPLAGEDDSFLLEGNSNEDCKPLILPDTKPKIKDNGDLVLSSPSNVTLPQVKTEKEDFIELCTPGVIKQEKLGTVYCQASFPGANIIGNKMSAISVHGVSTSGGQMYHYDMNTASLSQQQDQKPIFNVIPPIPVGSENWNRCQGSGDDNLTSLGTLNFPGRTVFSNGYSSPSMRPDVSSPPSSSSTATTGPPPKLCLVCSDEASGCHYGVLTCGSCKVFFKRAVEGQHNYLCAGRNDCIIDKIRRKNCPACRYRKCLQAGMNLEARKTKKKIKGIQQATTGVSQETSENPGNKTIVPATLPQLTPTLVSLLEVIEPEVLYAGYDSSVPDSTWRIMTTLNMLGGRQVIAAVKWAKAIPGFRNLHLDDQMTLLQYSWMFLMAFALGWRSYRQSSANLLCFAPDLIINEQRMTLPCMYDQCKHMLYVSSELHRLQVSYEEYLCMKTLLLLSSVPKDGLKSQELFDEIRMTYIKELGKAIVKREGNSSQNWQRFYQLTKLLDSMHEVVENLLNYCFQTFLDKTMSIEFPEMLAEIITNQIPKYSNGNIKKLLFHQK
smiles,measurement,setting,value
CN1CC=C2C(C#N)=C(N)C(C#N)(C#N)[C@H](c3cccc(Cl)c3)C2C1 (stereo partly specified),"activity change, negative = inhibition",[1],-16.2% [at 17.2 µM]
same,outcome,[2],inactive
same,Potency,[3],> 20.6 µM
O=C(O)c1ccc(COc2ccccc2/C=C2/NC(=O)N(c3cccc(Cl)c3)C2=O)cc1,Potency,[4],10 µM (active)
O=[N+]([O-])c1c(Nc2ccccn2)cc(Cl)c2nonc12,Potency,[5],inactive
COc1cccc(Nc2nnc(-c3cc4ccc(O)cc4oc3=O)s2)c1,Potency,[6],inactive
O=C1NC[C@@H](Cc2cccc3ccccc23)N(CCc2cc(C(F)(F)F)cc(C(F)(F)F)c2)C1=O,Potency,[7],inactive
same,Potency,[8],inactive
same,Potency,[9],inactive
CN(CC(=O)Nc1ccc(Cl)c(C(F)(F)F)c1)CC(=O)NC1CCCCC1,Potency,[7],inactive
same,Potency,[8],inactive
same,Potency,[9],inactive
O=C1CCCC2=C1CC(C(=O)OCc1ccccc1)C(=O)N2Cc1ccccc1 (stereo unspecified),Potency,[7],inactive
same,activation,[8],"0% [at 17.1 µM, percent relative to cAMP agonist control]"
same,Potency,[9],inactive
CN(C)c1ccc(/C=C/c2cc[n+](C)c3ccccc23)cc1,Potency,[7],inactive
same,Potency,[8],inactive
same,Potency,[9],49.4 µM (active)
CN(C)c1ccc(C(=O)Nc2sc(Nc3ccccc3)nc2C(N)=O)cc1,Potency,[7],inactive
same,Potency,[8],inactive
same,Potency,[9],inactive
COc1ccc(Cn2c(-c3ccc(C)cc3)nc3c(c(=O)c4ccccc4n3C)c2=O)cc1,Potency,[7],inactive
same,activation,[8],"-1.59% [at 17.1 µM, percent relative to cAMP agonist control]"
same,Potency,[9],inactive
C[C@@H]1CN([C@@H](C)CO)C(=O)c2ccccc2-c2ccccc2CO[C@@H]1CN(C)S(=O)(=O)c1ccc(C(F)(F)F)cc1,Potency,[7],inactive
same,activation,[8],"1.26% [at 17.1 µM, percent relative to cAMP agonist control]"
same,Potency,[9],inactive
Cn1c(N)c(C(=O)COC(=O)CCCOc2ccc(Cl)cc2Cl)c(=O)n(C)c1=O,Potency,[7],inactive
same,Potency,[8],inactive
same,Potency,[9],37.9 µM (active)
CC(C)Oc1cc(F)ccc1-c1cc(C(=O)Nc2ccc(C(C)C)cc2)[nH]n1,Potency,[7],inactive
same,Potency,[8],inactive
same,Potency,[9],inactive
O=C1NC[C@H](Cc2ccccc2)N(C[C@@H]2CCCN2C[C@H](Cc2ccc(O)cc2)N2C[C@H](Cc3ccc(O)cc3)N(CC3CCCCC3)C(=O)C2=O)C1=O,Potency,[7],inactive
same,activation,[8],"15.7% [at 17.1 µM, percent relative to cAMP agonist control]"
same,Potency,[9],inactive
COC(=O)c1ccc(CSc2nc3scc(-c4cccs4)c3c(=O)[nH]2)o1,Potency,[7],inactive
same,Potency,[8],inactive
same,Potency,[9],inactive
O=C(Nc1cccc(NC(=O)c2cccs2)c1)c1ccc(Br)o1,Potency,[7],inactive
same,Potency,[8],inactive
same,Potency,[9],inactive
COc1ccc(C(=O)CC2(O)C(=O)N(Cc3cccc(C(F)(F)F)c3)c3ccccc32)cc1 (stereo unspecified),Potency,[7],inactive
same,Potency,[8],inactive
same,Potency,[9],inactive
COc1ccc(C2CC(=O)c3c(O)cc(O)cc3O2)c(CC=C(C)C)c1OC (stereo unspecified),Potency,[7],inactive
same,Potency,[8],inactive
same,Potency,[9],67.5 µM (active)
CCN(CC)c1ccccc1/C=C/[n+]1ccc(CCCCI)c2ccccc21,Potency,[7],inactive
same,Potency,[8],inactive
same,Potency,[9],49.4 µM (active)
CCOc1ccccc1NC(=O)C1CCN(c2nc(-c3ccc(OC)cc3)no2)CC1,Potency,[7],inactive
same,activation,[8],"2.09% [at 17.1 µM, percent relative to cAMP agonist control]"
same,Potency,[9],inactive
COc1ccc(OCCC(=O)OCC(=O)Nc2ccc(S(=O)(=O)N3CCOCC3)cc2)cc1,Potency,[7],inactive
same,activation,[8],"0% [at 17.1 µM, percent relative to cAMP agonist control]"
same,Potency,[9],inactive
O=C(Nc1cc(Cl)cc(Cl)c1)c1ccc(F)c(S(=O)(=O)NC2CCCC2)c1,Potency,[7],inactive
same,Potency,[8],inactive
same,outcome,[9],inactive [at 12.7 µM]
O=C1CCC[C@@H]2CC(N(Cc3cc4ccccc4s3)c3ccccc3)C[C@@H]3CCN1[C@H]23 (stereo partly specified),Potency,[7],inactive
same,Potency,[8],inactive
same,Potency,[9],inactive
C/C(=N\Nc1ccc([N+](=O)[O-])cc1)c1ccc(O)cc1,Potency,[7],inactive
same,Potency,[8],inactive
same,Potency,[9],26.9 µM (active)
COc1ccc(S(=O)(=O)/N=C2/NC(=O)/C(=C\c3cc(OC)c(OC)cc3[N+](=O)[O-])S2)cc1,Potency,[7],inactive
same,activation,[8],"0% [at 17.1 µM, percent relative to cAMP agonist control]"
same,Potency,[9],inactive
CCCN1CCN(c2ncnc3sc(C(=O)Nc4ccc(OC(F)(F)F)cc4)c(C)c23)CC1,Potency,[7],inactive
same,Potency,[8],inactive
same,Potency,[9],inactive
Cc1cccc(NC(=O)CSCC(=O)Nc2cccc(S(=O)(=O)N3CCCCCC3)c2)c1,Potency,[7],inactive
same,activation,[8],"8.94% [at 17.1 µM, percent relative to cAMP agonist control]"
same,Potency,[9],inactive
CN(C)S(=O)(=O)N(CC(=O)NCCSc1ccc(Cl)cc1)c1ccccc1,Potency,[7],inactive
same,Potency,[8],inactive
same,Potency,[9],inactive
CCCC(=O)NC(c1ccc(C)cc1)c1ccc2cccnc2c1O (stereo unspecified),Potency,[7],inactive
same,activation,[8],"0% [at 17.1 µM, percent relative to cAMP agonist control]"
same,Potency,[9],inactive
CCCCC[C@H]1CN(Cc2ccccc2)C(=O)[C@@H]1CC(=O)NCc1ccc(OC)cc1,Potency,[7],inactive
same,Potency,[8],inactive
same,Potency,[9],44.1 µM (active)
COc1cc(S(=O)(=O)NC2CCCCC2C)ccc1Cl (stereo unspecified),Potency,[7],inactive
same,Potency,[8],inactive
same,Potency,[9],inactive
COc1ccc(S(=O)(=O)N2CCCCC2)cc1NC(=O)c1c(F)cccc1Cl,Potency,[7],inactive
same,Potency,[8],inactive
same,Potency,[9],inactive
Oc1ccc(-c2nc(-c3ccc(O)c(O)c3)cs2)cc1,Potency,[7],inactive
same,Potency,[8],inactive
same,Potency,[9],inactive
COc1ccc(C(=O)N(Cc2ccco2)Cc2ccc(C)o2)cc1,Potency,[7],inactive
same,Potency,[8],inactive
same,Potency,[9],inactive
